Results filed as inconclusive are left out. Activity calls are given as the source filed them. Unless noted, the call rests on the fitted dose curve.
Tests used:
[1] = Nuclear factor erythroid 2-related factor 2/antioxidant responsive element (Nrf2/ARE) small molecule agonists: qHTS cell viability counter screen in human keratinocytes (AID 1919968; active means well fitted curve in the direction sought with a large enough effect in the repeat runs; an effect the other way counts as inactive or inconclusive; further: nearly all actives have a fitted effect of over 55% in size)
Summary of the method: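 In human HaCaT keratinocytes stably expressing an ARE-driven luciferase, compound exposure lasted 23 h at 37 C under 5% CO2. Viable cells are quantified with a protease-based fluorogenic reagent (CellTiter-Fluor) read 1 h after addition.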

[2] = Nuclear factor erythroid 2-related factor 2/antioxidant responsive element (Nrf2/ARE) small molecule agonists: luciferase reporter gene qHTS assay in human keratinocytes (AID 1919969); further: nearly all actives have a fitted effect of over 35% in size
[3] = biological target: Gonadotropin-releasing hormone receptor (Homo sapiens) (UniProt P30968); assay: Human gonadotropin-releasing hormone receptor (GnRHR) small molecule agonists, calcium flux assay in GnRHR-HEK293 cells (AID 1920063); further: nearly all actives have a fitted effect of over 35% in size
Summary of the method: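 Intracellular calcium rise is the read-out: engineered human GnRHR HEK293 cells, dye-loaded, are exposed to DMSO-dissolved compounds and fluorescence at Ex/Em 480/540 is tracked for 3 min.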

[4] = biological target: KiSS-1 receptor (Homo sapiens) (UniProt Q969F8); assay: Human kisspeptin (KISS1R) small molecule agonists, calcium flux assay in KISS1R-HEK293 cells (AID 1920064; active means well fitted curve in the direction sought with a large enough effect in the repeat runs; an effect the other way counts as inactive or inconclusive)
Summary of the method: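 Concentration-response testing used 15 concentrations in triplicate on human KISS1R-expressing HEK293 cells. Calcium-dependent fluorescence (Ex/Em 480/540) was followed kinetically for 3 min after compound transfer.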

[5] = G protein-coupled receptor (GPCR) small molecule agonists, calcium flux assay: HEK293 wild type cell line counter screen (AID 1920065)
Summary of the method: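 Fluorescence intensity signals activation. After overnight (18 h) culture and a 1 h calcium dye load at 37 C, compounds are added by pin tool and the plate read at 480/540 nm for 3 min in 1 s steps.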

[6] = p53 small molecule agonists, cell-based qHTS assay with rat liver microsomes (AID 1963578)
Summary of the method: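 Agonist mode in p53RE-bla reporter cells, with compounds co-incubated 16 h at 37 C alongside 0.5 mg/mL rat liver microsomes and 0.5 mg/mL NADPH (final), followed by a 2 h LiveBLAzer detection step.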

[7] = p53 small molecule agonists, cell-based qHTS assay with human liver microsomes: qHTS cell viability counter screen (AID 1963579); further: nearly all actives have a fitted effect of over 45% in size
Summary of the method: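 Metabolically activated exposure: compounds, human liver microsomes and NADPH (0.5 mg/mL final apiece) were added to p53RE-bla cells seeded 5 h earlier, left 16 h at 37 C, and then assessed for viability by CellTiter-Glo luminescence.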

[8] = p53 small molecule agonists, cell-based qHTS assay with rat liver microsomes: qHTS cell viability counter screen (AID 1963580); further: nearly all actives have a fitted effect of over 45% in size
Summary of the method: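 Luminescent ATP readout (CellTiter-Glo, 30 min at room temperature) reports viability of p53RE-bla HCT-116 cells after 16 h at 37 C with test compounds under metabolic activation by rat liver microsomes and NADPH at 0.5 mg/mL final each.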

[9] = p53 small molecule agonists, cell-based qHTS assay: qHTS cell viability counter screen (AID 1963581); further: nearly all actives have a fitted effect of over 45% in size
Summary of the method: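 Luminescence from CellTiter-Glo, reflecting ATP content, serves as the cytotoxicity measure; it is taken after the 2 h reporter substrate step in HCT-116 p53RE-bla cells dosed for 16 h at 37 C.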

[10] = p53 small molecule agonists, cell-based qHTS assay (AID 1963582; active means well fitted activation curve with a large enough effect in the signal ratio in the repeat runs, not every such curve was filed as active; the % refers to the signal ratio)
Summary of the method: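 After plating, p53RE-bla cells sat 5 h in the incubator; compounds or DMSO vehicle were pinned in; a 16 h incubation at 37 C followed; FRET substrate was added and, 2 h later at RT, fluorescence was measured.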

[11] = cAMP Responsive Elements (CRE) small molecule agonists, cell-based qHTS assay (AID 1963590)
Summary of the method: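 Compound exposure lasted 3 h at 37 C/5% CO2 in CRE-bla HEK 293T cells grown in assay medium with 10% dialyzed FBS and 25 mM HEPES. Reporter signal came from LiveBLAzer B/G FRET substrate, 2 h, room temperature.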

[12] = cAMP Responsive Elements (CRE) small molecule antagonists, cell-based qHTS assay (AID 1963591; active means well fitted inhibition curve with a large enough effect in the signal ratio in the repeat runs, not every such curve was filed as active; the % refers to the signal ratio)
Summary of the method: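 Stimulation used NKH477 at a final 0.25 uM for 3 h in compound-treated CRE-bla HEK293T cells, seeded 18 h beforehand. Reporter activity was measured with LiveBLAzer B/G FRET substrate after 2 h at room temperature.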

[13] = biological target: D(2) dopamine receptor (Homo sapiens) (UniProt P14416); assay: Dopamine D2 receptor (DRD2) small molecule agonists, cell-based qHTS assay (AID 1963594); further: nearly all actives have a fitted effect of over 35% in size
Summary of the method: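 HEK293 cells stably expressing DRD2 were cultured 24 h at 37 C, then given Ro20-1724 (0.1 mM final) and compounds for 10 min at room temperature. NKH477 (200nM) was then added for 30 min. cAMP was read by HTRF.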

[14] = biological target: D(2) dopamine receptor (Homo sapiens) (UniProt P14416); assay: Dopamine D2 receptor (DRD2) small molecule antagonists, cell-based qHTS assay (AID 1963595; active means well fitted inhibition curve with a large enough effect in the signal ratio in the repeat runs, with a control signal flat; the % refers to the signal ratio)
Summary of the method: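 Stable D2 receptor HEK293 line, 24 h after seeding. Compound preincubated 10 min, then quinpirole (12 nM) with forskolin analogue NKH477 (200 nM), 30 min, room temperature. Detection by time-resolved FRET of cAMP.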

[15] = biological target: 5-hydroxytryptamine receptor 2A (Homo sapiens) (UniProt P28223); assay: 5-hydroxytryptamine receptor 2A (HTR2A) small molecule antagonists, cell-based qHTS assay (AID 1963586); further: nearly all actives have a fitted effect of over 45% in size
Summary of the method: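 CHO cells stably expressing human HTR2A were plated for 18 h at 37 C, then loaded with calcium dye for 1 h. Compounds were preincubated 5 min at room temperature before DOI (4 nM solution) was added. Kinetic fluorescence was read for 3 min.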

[16] = biological target: 5-hydroxytryptamine receptor 2A (Homo sapiens) (UniProt P28223); assay: 5-hydroxytryptamine receptor 2A (HTR2A) small molecule agonists, cell-based qHTS assay (AID 1963587); further: nearly all actives have a fitted effect of over 30% in size
Summary of the method: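 HTR2A-CHO cells, plated 18 h at 37 C/5% CO2, dye-loaded 1 h at 37 C; compounds in DMSO added by pin tool (agonist mode). Intracellular calcium flux read as kinetic fluorescence on FDSS over 2 min at 1 s intervals.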

[17] = biological target: Muscarinic acetylcholine receptor M1 (Homo sapiens) (UniProt P11229); assay: Cholinergic receptor muscarinic 1 (CHRM1) small molecule antagonists, cell-based qHTS assay (AID 1963588); further: nearly all actives have a fitted effect of over 40% in size
Summary of the method: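 Compounds were tested at 15 concentrations in three independent runs. Dye-loaded CHRM1-CHO cells were exposed 5 min at room temperature before stimulation by acetylcholine added at 50nM. Intracellular calcium was read kinetically on FDSS for 3 min.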

[18] = biological target: Muscarinic acetylcholine receptor M1 (Homo sapiens) (UniProt P11229); assay: Cholinergic receptor muscarinic 1 (CHRM1) small molecule agonists, cell-based qHTS assay (AID 1963589); further: nearly all actives have a fitted effect of over 35% in size
Summary of the method: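 Fluorescent calcium dye reports M1 activation in stably transfected CHO cells. Compounds, 15 concentrations, added after 1 h dye loading at 37 C; kinetic reading at 1 sec intervals.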

[19] = biological target: Beta-2 adrenergic receptor (Homo sapiens) (UniProt P07550); assay: Adrenergic beta2 receptor (ADRB2) small molecule antagonists, cell-based qHTS assay (AID 1963592); further: series mostly up to about 92 µM; nearly all actives have a fitted effect of over 50% in size
Summary of the method: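 Assay format: CHO-ADRB2 cells, 18-20hr seeding at 37C/5% CO2, then compound plus 1nM isoproterenol agonist mix for 0.5hr RT. Homogeneous time-resolved fluorescence cAMP detection after 1hr, expressed as 665/615 nm ratio.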

[20] = p53 small molecule agonists, cell-based qHTS assay with human liver microsomes (AID 1963577);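 further: p53 response element beta-lactamase reporter cells with liver microsomes plus NADPH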
Summary of the method: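 In this qHTS, p53 response-element beta-lactamase cells receive test compound together with a microsome/NADPH activating system (0.5 mg/mL final each) and are incubated 16 h at 37 C before LiveBLAzer fluorescence detection.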
On the % scale 0 is the no-effect control and ±100 the full control effect.

Gonadotropin-releasing hormone receptor (Homo sapiens), sequence (P30968 whole entry, looked up): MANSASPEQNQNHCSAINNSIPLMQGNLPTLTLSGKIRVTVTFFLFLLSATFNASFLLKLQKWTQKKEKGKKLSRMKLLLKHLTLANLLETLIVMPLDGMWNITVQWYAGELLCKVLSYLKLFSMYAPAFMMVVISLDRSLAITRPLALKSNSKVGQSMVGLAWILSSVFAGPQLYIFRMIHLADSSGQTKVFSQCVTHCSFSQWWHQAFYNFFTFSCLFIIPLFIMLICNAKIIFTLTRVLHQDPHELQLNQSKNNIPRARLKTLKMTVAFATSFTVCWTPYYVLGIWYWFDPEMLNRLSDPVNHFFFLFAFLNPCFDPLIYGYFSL
D(2) dopamine receptor (Homo sapiens), sequence (P14416 whole entry, looked up): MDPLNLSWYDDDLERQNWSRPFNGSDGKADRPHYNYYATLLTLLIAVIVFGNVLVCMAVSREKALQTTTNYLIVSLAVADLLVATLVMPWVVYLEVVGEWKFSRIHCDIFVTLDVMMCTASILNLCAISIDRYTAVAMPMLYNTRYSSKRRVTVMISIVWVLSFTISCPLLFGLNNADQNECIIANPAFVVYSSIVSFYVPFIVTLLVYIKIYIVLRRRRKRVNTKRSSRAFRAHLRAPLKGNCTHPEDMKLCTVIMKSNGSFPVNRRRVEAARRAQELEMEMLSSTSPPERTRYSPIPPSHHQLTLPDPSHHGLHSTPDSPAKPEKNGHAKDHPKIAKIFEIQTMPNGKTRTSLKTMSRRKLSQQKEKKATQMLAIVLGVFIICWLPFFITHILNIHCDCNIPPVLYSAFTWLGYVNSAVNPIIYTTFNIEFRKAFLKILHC
Muscarinic acetylcholine receptor M1 (Homo sapiens), sequence (P11229 whole entry, looked up): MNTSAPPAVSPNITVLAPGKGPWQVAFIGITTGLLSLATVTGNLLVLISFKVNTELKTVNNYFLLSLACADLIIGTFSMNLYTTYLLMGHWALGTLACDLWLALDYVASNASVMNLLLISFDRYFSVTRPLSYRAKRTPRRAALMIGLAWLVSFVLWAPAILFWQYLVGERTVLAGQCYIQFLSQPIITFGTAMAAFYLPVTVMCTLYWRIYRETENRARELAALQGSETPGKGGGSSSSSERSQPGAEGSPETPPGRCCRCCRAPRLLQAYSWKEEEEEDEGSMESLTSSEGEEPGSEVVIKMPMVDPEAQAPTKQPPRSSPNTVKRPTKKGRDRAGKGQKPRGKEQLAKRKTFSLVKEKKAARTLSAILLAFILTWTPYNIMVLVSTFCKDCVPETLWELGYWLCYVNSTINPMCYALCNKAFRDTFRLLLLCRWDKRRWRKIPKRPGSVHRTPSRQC
Beta-2 adrenergic receptor (Homo sapiens), sequence (P07550 whole entry, looked up): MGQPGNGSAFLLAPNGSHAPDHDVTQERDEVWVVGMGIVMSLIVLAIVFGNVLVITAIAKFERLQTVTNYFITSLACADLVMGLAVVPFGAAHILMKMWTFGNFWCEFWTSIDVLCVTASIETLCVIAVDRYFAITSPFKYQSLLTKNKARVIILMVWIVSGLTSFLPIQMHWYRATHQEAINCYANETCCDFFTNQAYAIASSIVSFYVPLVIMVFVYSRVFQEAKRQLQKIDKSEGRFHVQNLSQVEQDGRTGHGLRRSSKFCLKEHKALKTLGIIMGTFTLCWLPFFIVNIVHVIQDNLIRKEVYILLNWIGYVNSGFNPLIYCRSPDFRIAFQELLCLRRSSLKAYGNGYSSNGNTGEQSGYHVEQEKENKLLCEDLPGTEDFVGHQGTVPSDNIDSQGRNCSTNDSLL
5-hydroxytryptamine receptor 2A (Homo sapiens), sequence (P28223 whole entry, looked up): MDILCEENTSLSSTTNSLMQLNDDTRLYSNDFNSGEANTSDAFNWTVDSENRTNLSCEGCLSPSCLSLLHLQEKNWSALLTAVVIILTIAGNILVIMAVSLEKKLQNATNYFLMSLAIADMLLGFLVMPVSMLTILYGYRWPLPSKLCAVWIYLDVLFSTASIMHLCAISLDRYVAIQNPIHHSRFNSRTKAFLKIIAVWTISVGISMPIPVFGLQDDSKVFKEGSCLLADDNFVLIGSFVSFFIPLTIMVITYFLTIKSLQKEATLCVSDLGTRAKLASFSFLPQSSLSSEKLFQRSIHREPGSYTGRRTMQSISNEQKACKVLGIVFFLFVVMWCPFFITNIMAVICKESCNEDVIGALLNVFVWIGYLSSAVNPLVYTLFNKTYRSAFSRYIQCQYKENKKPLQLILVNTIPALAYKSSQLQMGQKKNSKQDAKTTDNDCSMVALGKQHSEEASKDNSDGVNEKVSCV
KiSS-1 receptor (Homo sapiens), sequence (Q969F8 whole entry, looked up): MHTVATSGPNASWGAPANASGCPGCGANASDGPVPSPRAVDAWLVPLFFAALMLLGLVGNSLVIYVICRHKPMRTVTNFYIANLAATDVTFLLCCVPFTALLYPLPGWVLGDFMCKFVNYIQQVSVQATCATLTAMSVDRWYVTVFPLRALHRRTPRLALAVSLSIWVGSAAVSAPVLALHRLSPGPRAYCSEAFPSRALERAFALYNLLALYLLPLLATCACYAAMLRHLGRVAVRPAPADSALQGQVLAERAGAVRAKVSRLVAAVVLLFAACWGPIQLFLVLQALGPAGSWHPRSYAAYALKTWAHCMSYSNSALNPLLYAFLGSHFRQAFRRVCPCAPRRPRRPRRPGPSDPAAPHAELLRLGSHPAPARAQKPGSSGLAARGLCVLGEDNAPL

CCOC(=O)[C@H](CCc1ccccc1)N[C@@H](C)C(=O)N1[C@H](C(=O)O)C[C@@H]2CCC[C@@H]21
inactive: Potency [1] | Potency [2] | Potency [3] | outcome [4] | outcome [5] | Potency [6] | Potency [7] | Potency [8] | Potency [9] | Potency [10] | Potency [11] | Potency [12] | Potency [13] | Potency [14]

CCOc1ccccc1O
inactive: Potency [1] | Potency [2] | Potency [3] | outcome [4] | outcome [5] | Potency [6] | Potency [7] | Potency [8] | Potency [9] | Potency [10] | Potency [15] | Potency [16] | Potency [17] | Potency [18] | Potency [12] | Potency [19] | Potency [13] | Potency [14]

CCC(C(=O)O)c1ccc(N2Cc3ccccc3C2=O)cc1 (stereo unspecified)
inactive: Potency [1] | Potency [2] | Potency [3] | outcome [4] | outcome [5] | Potency [6] | Potency [7] | Potency [8] | Potency [9] | Potency [15] | Potency [16] | Potency [17] | Potency [18] | Potency [19] | Potency [13] | Potency [14]

CC(CN(C)C)C(C)(O)Cc1ccc(Cl)cc1 (stereo unspecified)
inactive: Potency [1] | Potency [2] | Potency [3] | outcome [4] | outcome [5] | Potency [6] | Potency [7] | Potency [8] | Potency [9] | Potency [10] | Potency [16] | Potency [17] | Potency [18] | Potency [12] | Potency [19] | Potency [13] | Potency [14]

CCC(=O)O[C@]1(C(=O)SCF)[C@H](C)C[C@H]2[C@@H]3C[C@H](F)C4=CC(=O)C=C[C@]4(C)[C@@]3(F)[C@@H](O)C[C@@]21C
inactive: Potency [1] | Potency [2] | Potency [3] | outcome [4] | outcome [5] | Potency [20] | Potency [9] | Potency [15] | Potency [17] | Potency [12] | Potency [13] | Potency [14]

CCc1cccc(C)c1N(C(=O)C(=O)O)C(C)COC (stereo unspecified)
inactive: Potency [1] | Potency [2] | Potency [3] | outcome [4] | outcome [5] | Potency [6] | Potency [7] | Potency [8] | Potency [9] | Potency [10] | Potency [15] | Potency [16] | Potency [17] | Potency [18] | Potency [11] | Potency [12] | Potency [19] | Potency [13] | Potency [14]

CC(C)Cn1cnc2c(N)nc3ccccc3c21
inactive: activity change, negative = cytotoxicity [1] -5.63% [at 19 µM] | activity, positive = activation [2] 7.96% [at 19 µM] | activity change [3] -1.43% [at 11.8 µM, stronger effect = higher value] | activation [4] 1.32% [at 15.8 µM] | activation [5] -0.0034% [at 11.8 µM] | activation [20] 13.5% [at 13.5 µM] | activity change, negative = cytotoxicity [8] -0.545% [at 13.5 µM] | activation [11] 3.84% [at 19 µM] | activity change, negative = inhibition [12] 2.85% [at 18.9 µM] | activity change, negative = inhibition [19] -12.1% [at 19 µM]

Reference: PubChem BioAssay (Tox21)
